The values below come from ChEMBL document CHEMBL2218924, “A broad activity screen in support of a chemogenomic map for kinase signalling research and drug discovery” (Biochem J, 2013).

Each structure is given as a SMILES string.

Test [1] deals with T1, Ephrin type-A receptor 3 (Homo sapiens) (UniProt P29320).
T1 sequence (whole entry): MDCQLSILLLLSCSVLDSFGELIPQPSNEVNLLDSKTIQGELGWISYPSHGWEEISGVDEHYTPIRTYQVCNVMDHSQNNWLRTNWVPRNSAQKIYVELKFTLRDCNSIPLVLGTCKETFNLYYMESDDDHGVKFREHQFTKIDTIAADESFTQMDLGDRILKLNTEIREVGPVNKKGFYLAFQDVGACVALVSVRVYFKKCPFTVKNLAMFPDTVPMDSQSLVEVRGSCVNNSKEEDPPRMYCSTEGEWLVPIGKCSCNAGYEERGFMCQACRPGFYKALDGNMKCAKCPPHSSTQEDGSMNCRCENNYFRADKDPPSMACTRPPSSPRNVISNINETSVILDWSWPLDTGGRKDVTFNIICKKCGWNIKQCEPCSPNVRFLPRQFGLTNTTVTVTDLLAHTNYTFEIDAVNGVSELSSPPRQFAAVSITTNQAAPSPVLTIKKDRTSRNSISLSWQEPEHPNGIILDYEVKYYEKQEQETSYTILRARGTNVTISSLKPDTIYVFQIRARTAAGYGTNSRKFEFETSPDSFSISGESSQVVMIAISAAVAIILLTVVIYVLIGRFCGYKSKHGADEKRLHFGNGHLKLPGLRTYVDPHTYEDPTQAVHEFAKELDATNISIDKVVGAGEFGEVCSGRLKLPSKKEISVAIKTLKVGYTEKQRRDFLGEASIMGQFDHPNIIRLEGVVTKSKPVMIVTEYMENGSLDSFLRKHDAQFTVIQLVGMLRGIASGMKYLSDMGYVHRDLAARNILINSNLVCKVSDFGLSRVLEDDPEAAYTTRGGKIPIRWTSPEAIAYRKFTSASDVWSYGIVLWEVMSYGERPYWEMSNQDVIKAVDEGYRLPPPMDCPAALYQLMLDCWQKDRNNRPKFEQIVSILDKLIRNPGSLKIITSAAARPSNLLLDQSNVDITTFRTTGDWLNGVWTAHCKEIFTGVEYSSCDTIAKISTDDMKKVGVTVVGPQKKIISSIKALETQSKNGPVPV
To be noted: at 10 µM.

The target in test [2] is Ephrin type-A receptor 4 (Homo sapiens) (UniProt P54764). Conditions: at 1 µM.
Test [3] has the same target. Conditions: at 10 µM.
In test [4] the target is Ephrin type-A receptor 5 (Homo sapiens) (UniProt P54756). To be noted: at 1 µM.
Test [5] shares this target. Conditions: at 10 µM.
Test [6] has as its target Ephrin type-A receptor 7 (Homo sapiens) (UniProt Q15375). Conditions: at 1 µM.
The target is the same in test [7]. Conditions: at 10 µM.
In test [8] the target is T2, Ephrin type-A receptor 8 (Homo sapiens) (UniProt P29322).
T2 sequence (whole entry): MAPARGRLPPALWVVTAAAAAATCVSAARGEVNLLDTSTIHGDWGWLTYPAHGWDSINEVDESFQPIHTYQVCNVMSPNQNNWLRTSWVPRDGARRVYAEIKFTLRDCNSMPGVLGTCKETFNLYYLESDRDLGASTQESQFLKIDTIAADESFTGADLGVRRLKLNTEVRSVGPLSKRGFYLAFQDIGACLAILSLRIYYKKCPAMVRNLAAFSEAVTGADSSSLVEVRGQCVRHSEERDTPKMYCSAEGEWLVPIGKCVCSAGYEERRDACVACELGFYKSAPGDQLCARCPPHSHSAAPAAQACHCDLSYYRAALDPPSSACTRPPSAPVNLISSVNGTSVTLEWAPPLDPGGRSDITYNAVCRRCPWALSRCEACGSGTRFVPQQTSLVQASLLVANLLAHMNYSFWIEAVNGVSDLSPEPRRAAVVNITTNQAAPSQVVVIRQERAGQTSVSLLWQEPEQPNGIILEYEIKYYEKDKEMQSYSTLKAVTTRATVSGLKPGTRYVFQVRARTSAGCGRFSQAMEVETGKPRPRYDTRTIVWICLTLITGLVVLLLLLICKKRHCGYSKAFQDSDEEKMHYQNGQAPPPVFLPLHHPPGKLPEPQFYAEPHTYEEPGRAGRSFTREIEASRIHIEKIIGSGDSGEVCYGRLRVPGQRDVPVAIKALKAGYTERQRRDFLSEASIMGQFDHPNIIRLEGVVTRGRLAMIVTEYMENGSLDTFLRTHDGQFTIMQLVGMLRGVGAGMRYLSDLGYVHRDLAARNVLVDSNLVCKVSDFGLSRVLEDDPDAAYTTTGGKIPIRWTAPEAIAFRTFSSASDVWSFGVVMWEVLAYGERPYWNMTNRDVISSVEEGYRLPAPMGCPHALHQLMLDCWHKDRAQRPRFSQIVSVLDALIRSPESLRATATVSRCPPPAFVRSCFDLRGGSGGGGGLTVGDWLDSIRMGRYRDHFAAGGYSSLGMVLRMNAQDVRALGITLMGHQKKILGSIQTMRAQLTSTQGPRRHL
Conditions: at 1 µM.

Test [9] deals with T2, Ephrin type-A receptor 8 (Homo sapiens). Conditions: at 10 µM.
For test [10], the target named is T3, Ephrin type-B receptor 1 (Homo sapiens) (UniProt P54762).
T3 sequence (whole entry): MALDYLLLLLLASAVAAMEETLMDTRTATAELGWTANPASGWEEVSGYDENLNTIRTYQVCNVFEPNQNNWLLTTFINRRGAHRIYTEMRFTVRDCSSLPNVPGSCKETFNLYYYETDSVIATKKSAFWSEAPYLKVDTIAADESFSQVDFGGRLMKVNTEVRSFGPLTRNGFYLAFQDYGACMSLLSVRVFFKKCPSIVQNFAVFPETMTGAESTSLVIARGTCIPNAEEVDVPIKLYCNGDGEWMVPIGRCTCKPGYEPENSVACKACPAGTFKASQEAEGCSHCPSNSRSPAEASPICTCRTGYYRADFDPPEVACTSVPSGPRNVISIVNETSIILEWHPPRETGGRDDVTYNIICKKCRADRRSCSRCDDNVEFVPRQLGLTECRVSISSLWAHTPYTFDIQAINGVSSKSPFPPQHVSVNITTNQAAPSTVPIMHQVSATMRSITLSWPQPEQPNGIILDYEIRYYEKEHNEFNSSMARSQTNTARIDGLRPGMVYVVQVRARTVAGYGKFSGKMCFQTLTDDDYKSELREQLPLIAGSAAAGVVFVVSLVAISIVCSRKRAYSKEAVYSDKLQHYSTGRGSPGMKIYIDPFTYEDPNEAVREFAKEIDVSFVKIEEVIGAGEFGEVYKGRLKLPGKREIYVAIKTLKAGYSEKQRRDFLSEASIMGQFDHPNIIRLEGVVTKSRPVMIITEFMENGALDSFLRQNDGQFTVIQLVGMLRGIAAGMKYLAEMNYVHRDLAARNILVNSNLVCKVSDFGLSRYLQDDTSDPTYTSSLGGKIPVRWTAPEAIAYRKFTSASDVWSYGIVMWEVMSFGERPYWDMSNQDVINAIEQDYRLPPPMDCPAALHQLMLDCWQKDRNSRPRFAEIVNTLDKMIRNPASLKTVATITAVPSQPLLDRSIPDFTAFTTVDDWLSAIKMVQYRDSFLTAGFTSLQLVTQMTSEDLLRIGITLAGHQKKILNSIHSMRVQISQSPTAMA
Conditions: at 1 µM.

For test [11], the target named is T3, Ephrin type-B receptor 1 (Homo sapiens). To be noted: at 10 µM.
The target of test [12] is Receptor tyrosine-protein kinase erbB-4 (Homo sapiens) (UniProt Q15303). To be noted: at 1 µM.
For test [13] the target is unchanged. To be noted: at 10 µM.
In test [14] the target is Focal adhesion kinase 1 (Homo sapiens) (UniProt Q05397). To be noted: at 1 µM.

Chain of Ephrin type-A receptor 5 (Homo sapiens) (P54756 whole entry): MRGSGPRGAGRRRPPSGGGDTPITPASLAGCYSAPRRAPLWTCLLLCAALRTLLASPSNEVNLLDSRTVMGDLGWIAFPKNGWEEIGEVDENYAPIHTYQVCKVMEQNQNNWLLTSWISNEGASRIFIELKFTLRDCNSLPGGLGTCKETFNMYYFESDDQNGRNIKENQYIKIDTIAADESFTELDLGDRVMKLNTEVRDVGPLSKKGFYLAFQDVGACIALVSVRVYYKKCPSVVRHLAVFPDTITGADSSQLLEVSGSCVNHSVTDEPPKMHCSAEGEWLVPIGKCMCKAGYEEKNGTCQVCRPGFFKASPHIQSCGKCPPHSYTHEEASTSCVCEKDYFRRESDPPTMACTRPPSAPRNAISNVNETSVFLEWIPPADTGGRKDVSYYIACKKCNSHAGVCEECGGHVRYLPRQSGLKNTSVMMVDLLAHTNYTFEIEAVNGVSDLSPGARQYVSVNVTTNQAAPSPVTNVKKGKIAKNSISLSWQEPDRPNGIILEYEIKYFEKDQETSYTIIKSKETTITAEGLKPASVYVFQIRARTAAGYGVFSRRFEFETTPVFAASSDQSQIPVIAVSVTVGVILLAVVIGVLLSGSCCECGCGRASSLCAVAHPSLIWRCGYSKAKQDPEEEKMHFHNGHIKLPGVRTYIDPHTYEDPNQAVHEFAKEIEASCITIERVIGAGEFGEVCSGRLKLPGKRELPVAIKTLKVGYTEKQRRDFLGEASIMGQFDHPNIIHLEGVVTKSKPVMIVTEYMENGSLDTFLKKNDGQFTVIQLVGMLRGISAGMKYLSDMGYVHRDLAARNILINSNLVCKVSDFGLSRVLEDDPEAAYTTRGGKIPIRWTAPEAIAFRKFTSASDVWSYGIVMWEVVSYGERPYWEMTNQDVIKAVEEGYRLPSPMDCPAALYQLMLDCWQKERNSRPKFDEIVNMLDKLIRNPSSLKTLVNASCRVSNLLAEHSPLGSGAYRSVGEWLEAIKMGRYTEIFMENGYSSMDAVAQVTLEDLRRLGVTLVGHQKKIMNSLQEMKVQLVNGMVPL
Chain of Ephrin type-A receptor 4 (Homo sapiens) (P54764 whole entry): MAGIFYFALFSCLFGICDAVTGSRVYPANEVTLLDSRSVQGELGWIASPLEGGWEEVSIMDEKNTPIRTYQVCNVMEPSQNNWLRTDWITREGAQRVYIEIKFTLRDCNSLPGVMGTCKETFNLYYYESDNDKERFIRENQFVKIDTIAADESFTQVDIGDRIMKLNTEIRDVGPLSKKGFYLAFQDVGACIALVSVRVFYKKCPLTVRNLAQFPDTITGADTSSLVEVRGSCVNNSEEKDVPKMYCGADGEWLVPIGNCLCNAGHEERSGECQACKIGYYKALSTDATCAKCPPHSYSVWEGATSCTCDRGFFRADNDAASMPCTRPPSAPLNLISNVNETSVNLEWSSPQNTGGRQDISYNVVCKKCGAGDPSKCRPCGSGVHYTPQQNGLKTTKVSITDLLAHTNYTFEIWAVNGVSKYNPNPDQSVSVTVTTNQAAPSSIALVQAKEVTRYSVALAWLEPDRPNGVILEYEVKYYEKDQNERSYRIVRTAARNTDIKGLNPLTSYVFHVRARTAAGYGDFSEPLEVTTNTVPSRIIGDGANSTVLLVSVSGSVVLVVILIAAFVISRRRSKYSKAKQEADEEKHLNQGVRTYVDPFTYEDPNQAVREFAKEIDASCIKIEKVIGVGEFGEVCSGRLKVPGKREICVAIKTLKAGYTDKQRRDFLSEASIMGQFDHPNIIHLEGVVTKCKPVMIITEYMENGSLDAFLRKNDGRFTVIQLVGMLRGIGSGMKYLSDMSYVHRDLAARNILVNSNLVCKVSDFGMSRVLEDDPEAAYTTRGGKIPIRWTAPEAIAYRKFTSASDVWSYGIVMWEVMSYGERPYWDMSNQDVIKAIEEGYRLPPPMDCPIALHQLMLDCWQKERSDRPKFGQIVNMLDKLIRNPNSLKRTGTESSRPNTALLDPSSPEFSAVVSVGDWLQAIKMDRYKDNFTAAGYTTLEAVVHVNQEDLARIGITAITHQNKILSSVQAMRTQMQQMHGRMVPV
Chain of Ephrin type-A receptor 7 (Homo sapiens) (Q15375 28-998 limits assumed): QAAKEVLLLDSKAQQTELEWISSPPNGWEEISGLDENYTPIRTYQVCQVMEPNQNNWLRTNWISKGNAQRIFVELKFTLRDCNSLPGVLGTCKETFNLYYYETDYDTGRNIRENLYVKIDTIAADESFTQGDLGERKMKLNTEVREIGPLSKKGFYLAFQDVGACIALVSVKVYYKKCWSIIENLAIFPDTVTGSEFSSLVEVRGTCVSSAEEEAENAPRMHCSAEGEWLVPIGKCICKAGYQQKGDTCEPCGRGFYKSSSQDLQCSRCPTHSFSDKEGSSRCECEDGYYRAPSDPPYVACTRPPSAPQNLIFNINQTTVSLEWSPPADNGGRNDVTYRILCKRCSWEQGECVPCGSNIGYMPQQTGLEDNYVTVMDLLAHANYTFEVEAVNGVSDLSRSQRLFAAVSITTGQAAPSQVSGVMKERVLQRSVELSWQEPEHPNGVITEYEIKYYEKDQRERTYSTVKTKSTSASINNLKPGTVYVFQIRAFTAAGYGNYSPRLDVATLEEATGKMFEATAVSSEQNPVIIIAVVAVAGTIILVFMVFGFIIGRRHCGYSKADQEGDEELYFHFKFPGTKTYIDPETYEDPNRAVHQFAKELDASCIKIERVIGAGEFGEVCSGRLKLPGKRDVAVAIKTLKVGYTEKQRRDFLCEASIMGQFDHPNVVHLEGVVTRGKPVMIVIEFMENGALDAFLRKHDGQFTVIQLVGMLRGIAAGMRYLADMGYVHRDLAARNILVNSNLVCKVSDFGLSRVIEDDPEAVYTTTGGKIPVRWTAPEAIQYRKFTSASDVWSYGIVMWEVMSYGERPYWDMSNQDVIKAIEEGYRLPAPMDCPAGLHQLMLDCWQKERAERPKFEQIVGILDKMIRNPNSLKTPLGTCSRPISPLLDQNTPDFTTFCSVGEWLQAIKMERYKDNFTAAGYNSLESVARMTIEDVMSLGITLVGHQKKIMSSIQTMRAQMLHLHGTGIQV
Chain of Receptor tyrosine-protein kinase erbB-4 (Homo sapiens) (Q15303 whole entry): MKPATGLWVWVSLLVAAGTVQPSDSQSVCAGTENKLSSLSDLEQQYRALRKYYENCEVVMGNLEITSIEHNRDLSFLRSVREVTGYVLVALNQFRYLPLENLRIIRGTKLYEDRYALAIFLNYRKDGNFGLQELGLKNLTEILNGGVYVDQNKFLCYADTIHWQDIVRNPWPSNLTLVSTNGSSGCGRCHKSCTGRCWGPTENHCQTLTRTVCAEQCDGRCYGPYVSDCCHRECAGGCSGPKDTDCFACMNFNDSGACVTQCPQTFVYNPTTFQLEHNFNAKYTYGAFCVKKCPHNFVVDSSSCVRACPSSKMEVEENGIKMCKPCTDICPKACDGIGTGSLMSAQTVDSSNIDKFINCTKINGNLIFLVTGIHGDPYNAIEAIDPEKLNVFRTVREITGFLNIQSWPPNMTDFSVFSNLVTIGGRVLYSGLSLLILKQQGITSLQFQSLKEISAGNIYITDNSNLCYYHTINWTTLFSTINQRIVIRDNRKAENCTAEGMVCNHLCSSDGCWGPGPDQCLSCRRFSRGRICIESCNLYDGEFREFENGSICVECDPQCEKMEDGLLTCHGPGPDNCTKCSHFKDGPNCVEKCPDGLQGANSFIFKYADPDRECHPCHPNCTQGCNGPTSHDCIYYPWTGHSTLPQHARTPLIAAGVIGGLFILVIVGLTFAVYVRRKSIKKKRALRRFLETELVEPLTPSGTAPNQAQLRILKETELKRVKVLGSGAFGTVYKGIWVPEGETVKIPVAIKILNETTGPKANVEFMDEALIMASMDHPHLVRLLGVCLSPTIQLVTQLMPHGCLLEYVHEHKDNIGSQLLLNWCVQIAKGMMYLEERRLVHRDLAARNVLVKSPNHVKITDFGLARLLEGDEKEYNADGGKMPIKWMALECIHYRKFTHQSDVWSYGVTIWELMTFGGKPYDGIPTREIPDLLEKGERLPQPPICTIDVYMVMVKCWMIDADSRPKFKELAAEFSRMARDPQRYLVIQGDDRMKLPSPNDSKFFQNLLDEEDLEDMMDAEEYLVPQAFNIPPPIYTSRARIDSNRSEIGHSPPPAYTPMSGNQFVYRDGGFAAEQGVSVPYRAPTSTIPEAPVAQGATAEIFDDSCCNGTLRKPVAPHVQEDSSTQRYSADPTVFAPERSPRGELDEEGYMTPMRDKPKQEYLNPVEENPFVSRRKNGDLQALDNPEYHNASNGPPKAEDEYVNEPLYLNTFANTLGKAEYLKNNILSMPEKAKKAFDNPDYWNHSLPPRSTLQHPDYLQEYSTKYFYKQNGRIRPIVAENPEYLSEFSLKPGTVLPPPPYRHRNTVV

For `COc1cc2ncnc(Nc3ccc(NC(=O)c4ccccc4)cc3)c2cc1OC`, the residual activity in test [1] is 102%; in test [2], 109%; in test [3], 102%; in [4], 104%; in [5], 97%; in test [6], 92%. In addition, the residual activity in test [7] came out at 66%; in test [8] it was 103%; in test [9], 103%; in test [10], 97%; in test [11], 83%; in test [12], 35%. Besides, the figures for the residual activity in test [13] and in test [14] were 6% and 142%, respectively.
